Assay results published in the supplement of paper PMC13380429.

Tests used:
[1] = test system: Vero E6 infected with SARS-CoV-2; assay: morphology score (similarity to uninfected cells); higher = more like uninfected cells; conditions: 24 h
[2] = test system: Vero E6 infected with SARS-CoV-2; assay: SARS-CoV-2 infection rate relative to infected DMSO; higher = more infection, active = 60 or less; conditions: 24 h

`COc1ccc(/C=C/C(=O)O)cc1` [trans-4-methoxycinnamic-acid] (10 µM) was tested, and the morphology score [1] was 0.07 and the SARS-CoV-2 infection rate [2] was 106% (inactive).
`CC(C)c1cccc2c(-c3ccccc3)cc(-c3ccc(-c4ccc(C(=O)O)cc4)[nH]3)nc12` (10 µM) was tested, and the morphology score [1] was 0.104 and the SARS-CoV-2 infection rate [2] was 87.5% (inactive).
For `O=c1cc(-c2cccc3c2Sc2ccccc2S3)oc(N2CCOCC2)c1` (10 µM), the morphology score [1] was 0.284 and the SARS-CoV-2 infection rate [2] was 83% (inactive).
In the case of `CC[C@H](C)[C@@H]1NC(=O)[C@H](Cc2ccc(OC)cc2)NC(=O)CCCSC[C@@H](C(=O)N2CCC[C@H]2C(=O)N[C@@H](CC(C)C)C(=O)NCC(N)=O)NC(=O)[C@H](CC(N)=O)NC(=O)[C@H](CCC(N)=O)NC1=O` [carbetocin] (10 µM), the morphology score [1] is reported as 0.123 and the SARS-CoV-2 infection rate [2] is reported as 118% (inactive).
`Cc1nc(Nc2n[nH]c3c2CN(C(=O)N[C@H](CN(C)C)c2ccccc2)C3(C)C)c2sccc2n1` (10 µM) was tested, and the morphology score [1] was -0.232 and the SARS-CoV-2 infection rate [2] was 111% (inactive).
With `CN1C(=O)c2c(nn(Cc3ccc(-c4cccc(F)n4)cc3)c2Nc2ccccc2)N2C1=N[C@@H]1CCC[C@@H]12` (10 µM) the morphology score [1] was 0.38 and the SARS-CoV-2 infection rate [2] was 105% (inactive).
With `C[C@@H](O[C@H]1OCCN(Cc2nn(P(=O)(O)O)c(=O)[nH]2)[C@H]1c1ccc(F)cc1)c1cc(C(F)(F)F)cc(C(F)(F)F)c1` [fosaprepitant-dimeglumine] (10 µM) the morphology score [1] was 0.0215 and the SARS-CoV-2 infection rate [2] was 112% (inactive).
`CN1CC2c3ccccc3Oc3ccc(Cl)cc3C2C1` (stereo not given) [asenapine] (10 µM) was tested, and the morphology score [1] was 0.67 and the SARS-CoV-2 infection rate [2] was 41% (active).
`COC(=O)C1=C(C)NC(C)=C(C(=O)OC/C=C/c2ccccc2)C1c1cccc([N+](=O)[O-])c1` (stereo not given) [pranidipine] (10 µM) was tested, and the morphology score [1] was -0.0636 and the SARS-CoV-2 infection rate [2] was 107% (inactive).
In the case of `Cn1c2c(c3ccccc31)CCNCC2` (10 µM), the morphology score [1] is reported as 0.0193 and the SARS-CoV-2 infection rate [2] is reported as 103% (inactive).
`CNC(=O)c1ccc2c(c1)CCO[C@H]2CCN1CCN(c2ccc(C(N)=O)cc2)CC1` (10 µM) was tested, and the morphology score [1] was 0.0173 and the SARS-CoV-2 infection rate [2] was 106% (inactive).
`O=Cc1cn(Cc2ccc(Cl)cc2)c2ccccc12` [oncrasin-1] (10 µM) was tested, and the morphology score [1] was 0.108 and the SARS-CoV-2 infection rate [2] was 110% (inactive).
For `NC(=O)C(c1ccccc1)(c1ccc(F)cc1)c1ccc(F)cc1` [senicapoc] (10 µM), the morphology score [1] was -0.127 and the SARS-CoV-2 infection rate [2] was 114% (inactive).
In the case of `O=C(Nc1ccc(Cl)cc1)Nc1ccc(Cl)c(Cl)c1` [triclocarban] (10 µM), the morphology score [1] is reported as 0.0739 and the SARS-CoV-2 infection rate [2] is reported as 98.5% (inactive).
With `O=C(O)C[C@H](O)C(=O)O` [malic-acid] (10 µM) the morphology score [1] was -0.0659 and the SARS-CoV-2 infection rate [2] was 104% (inactive).
With `CC(=O)c1cnc2ccc(-c3cc(Cl)c(O)c(Cl)c3)nc2c1N[C@H]1CC[C@H](CN(C)C)CC1` (0.833333 µM) the morphology score [1] was 0.294 and the SARS-CoV-2 infection rate [2] was 96% (inactive).
`Cc1c[nH]c2ncnc(N3CCC(CN)(C(=O)Nc4cccc(OC(=O)N(C)C)c4)CC3)c12` (10 µM) was tested, and the morphology score [1] was 0.156 and the SARS-CoV-2 infection rate [2] was 94% (inactive).
In the case of `CCC1=C[C@@H]2CN3CCc4c([nH]c5ccccc45)[C@@](C(=O)OC)(C2)[C@@H]13` [catharanthine] (10 µM), the morphology score [1] is reported as 0.119 and the SARS-CoV-2 infection rate [2] is reported as 110% (inactive).
`Cc1ccccc1C(c1ccccc1C)N1C2CCC1CC(O)(c1ccccc1)C2` (stereo not given) (10 µM) was tested, and the morphology score [1] was 0.307 and the SARS-CoV-2 infection rate [2] was 85% (inactive).
With `COc1ccccc1C(=O)Nc1cc2c(cc1N1CCCC1)n(C)c(=O)n2C` (10 µM) the morphology score [1] was 0.0131 and the SARS-CoV-2 infection rate [2] was 93.5% (inactive).
With `Clc1cccc(-c2nnnn2Cc2cccnc2)c1Cl` (10 µM) the morphology score [1] was 0.0426 and the SARS-CoV-2 infection rate [2] was 99.5% (inactive).
For `O=C(NCC(=O)N1CCCCC1)Nc1ccc2nnsc2c1` (10 µM), the morphology score [1] was -0.144 and the SARS-CoV-2 infection rate [2] was 110% (inactive).
With `C[N+]1([O-])[C@@H]2CC[C@H]1C[C@@H](OC(=O)C(CO)c1ccccc1)C2` (stereo not given in full) [atropine-oxide] (10 µM) the morphology score [1] was 0.0224 and the SARS-CoV-2 infection rate [2] was 106% (inactive).
For `O=C(O)c1ccc(S(=O)(=O)N(Cl)Cl)cc1` [halazone] (10 µM), the morphology score [1] was 0.13 and the SARS-CoV-2 infection rate [2] was 95% (inactive).
For `Clc1ccc(C2(c3ccc(-c4cn[nH]c4)cc3)CCNCC2)cc1` (0.833333 µM), the morphology score [1] was 0.29 and the SARS-CoV-2 infection rate [2] was 112% (inactive).
For `O=C(NS(=O)(=O)c1ccc(Br)s1)c1ccc(Cl)cc1Cl` [tasisulam] (10 µM), the morphology score [1] was 0.161 and the SARS-CoV-2 infection rate [2] was 109% (inactive).
With `N[C@@H](C(=O)N[C@@H]1C(=O)N2C(C(=O)O)=C(Cl)CC[C@H]12)c1ccccc1` [loracarbef] (10 µM) the morphology score [1] was 0.167 and the SARS-CoV-2 infection rate [2] was 101% (inactive).
For `C[C@H](Oc1ccc(S(C)(=O)=O)cc1C(=O)N1CCN(c2ncc(C(F)(F)F)cc2F)CC1)C(F)(F)F` [bitopertin] (10 µM), the morphology score [1] was 0.119 and the SARS-CoV-2 infection rate [2] was 108% (inactive).
For `On1ncc(C2CCNCC2)c1-c1cccc(-c2ccccc2)c1` (10 µM), the morphology score [1] was 0.0231 and the SARS-CoV-2 infection rate [2] was 108% (inactive).
`Nc1ccc(-c2nc3ccc(-c4nc5ccc(N)cc5[nH]4)cc3[nH]2)cc1` (10 µM) was tested, and the morphology score [1] was -0.218 and the SARS-CoV-2 infection rate [2] was 108% (inactive).
`CCc1cc(C(C)=O)c(O)cc1OCCCCCC(C)(C)c1nn[nH]n1` (10 µM) was tested, and the morphology score [1] was 0.0736 and the SARS-CoV-2 infection rate [2] was 100% (inactive).
`CN(C(=O)CCCOc1ccc2[nH]c(=O)ccc2c1)C1CCCCC1` [cilostamide] (10 µM) was tested, and the morphology score [1] was -0.131 and the SARS-CoV-2 infection rate [2] was 103% (inactive).
With `CCOC(=O)C1=C(N)Oc2ccc(Br)cc2C1C(C#N)C(=O)OCC` (stereo not given) (10 µM) the morphology score [1] was 0.0924 and the SARS-CoV-2 infection rate [2] was 108% (inactive).
In the case of `CN1CCC[C@@H]1CCSc1ccc(O)cc1` (10 µM), the morphology score [1] is reported as -0.0396 and the SARS-CoV-2 infection rate [2] is reported as 112% (inactive).
For `O=C(O)C(=O)O.[NH-][C@@H]1CCCC[C@H]1[NH-].[Pt+2]` [oxaliplatin] (10 µM), the morphology score [1] was -0.0885 and the SARS-CoV-2 infection rate [2] was 112% (inactive).
With `C[C@H]1O[C@@H](O[C@H]2[C@@H](O)C[C@H](O[C@H]3[C@@H](O)C[C@H](O[C@H]4CC[C@@]5(C)[C@H](CC[C@@H]6[C@@H]5C[C@@H](O)[C@]5(C)[C@@H](C7=CC(=O)OC7)CC[C@]65O)C4)O[C@@H]3C)O[C@@H]2C)C[C@H](O)[C@@H]1O` [digoxin] (0.833333 µM) the morphology score [1] was -0.256 and the SARS-CoV-2 infection rate [2] was 98% (inactive).
`Cc1ccc(C(=O)NCCCCCC(=O)Nc2ccccc2N)cc1` (0.833333 µM) was tested, and the morphology score [1] was -0.0541 and the SARS-CoV-2 infection rate [2] was 120% (inactive).
In the case of `COc1ccc(-c2cc(=O)c3c(OC)c(OC)c(OC)c(OC)c3o2)cc1` [tangeritin] (10 µM), the morphology score [1] is reported as 0.00246 and the SARS-CoV-2 infection rate [2] is reported as 105% (inactive).
With `CC[C@H](C)[C@H](NC(=O)[C@H](Cc1ccc(O)cc1)NC(=O)[C@@H](NC(=O)[C@H](CCCNC(=N)N)NC(=O)[C@@H](N)CC(=O)O)C(C)C)C(=O)N[C@@H](Cc1c[nH]cn1)C(=O)N1CCC[C@H]1C(=O)O` (10 µM) the morphology score [1] was 0.109 and the SARS-CoV-2 infection rate [2] was 104% (inactive).
In the case of `NC(=O)[C@@H](CC1CC1)[C@@H](CCC(F)(F)F)C(=O)N[C@H]1N=C(c2ccccc2)c2cccc(F)c2NC1=O` (10 µM), the morphology score [1] is reported as 0.179 and the SARS-CoV-2 infection rate [2] is reported as 102% (inactive).
With `COc1cc(OC)c(C(=O)CCCCN2CCC3(CC2)NC(=O)NC3=O)cc1NS(=O)(=O)c1ccc(C(F)(F)F)cc1` (10 µM) the morphology score [1] was 0.222 and the SARS-CoV-2 infection rate [2] was 93% (inactive).
`C[C@]12CC[C@H]3[C@@H](CC[C@]4(O)C[C@@H](O)CC[C@]34C=O)[C@@]1(O)CC[C@@H]2C1=CC(=O)OC1` [K-strophanthidin] (0.833333 µM) was tested, and the morphology score [1] was 0.0264 and the SARS-CoV-2 infection rate [2] was 92% (inactive).
With `COc1ccccc1C1(O)CCN(CCCn2c3ccccc3c3ccccc32)CC1` (0.833333 µM) the morphology score [1] was 0.0278 and the SARS-CoV-2 infection rate [2] was 97.5% (inactive).
`CC(=O)O/N=C1\C(=O)N(Cc2cc(Cl)ccc2Cl)c2ccc(Cl)cc21` (10 µM) was tested, and the morphology score [1] was 0.395 and the SARS-CoV-2 infection rate [2] was 76% (inactive).
`CC(=O)NO` [acetohydroxamic-acid] (10 µM) was tested, and the morphology score [1] was -0.0513 and the SARS-CoV-2 infection rate [2] was 106% (inactive).
`Oc1cccc(Nc2ccc(Nc3cccc(O)c3)nn2)c1` [beta-amyloid-synthesis-inhibitor] (10 µM) was tested, and the morphology score [1] was 0.0822 and the SARS-CoV-2 infection rate [2] was 104% (inactive).
With `Cc1nc2c(-c3cnc(N)nc3)nc(N3CCOCC3)nc2n1C(C)C` (10 µM) the morphology score [1] was -0.0616 and the SARS-CoV-2 infection rate [2] was 108% (inactive).
With `CCCC(=O)N1CCCN(c2nc(N)c3cc(OC)c(OC)cc3n2)CC1` [bunazosin] (10 µM) the morphology score [1] was 0.0754 and the SARS-CoV-2 infection rate [2] was 108% (inactive).
For `NCCCC(O)(P(=O)(O)O)P(=O)(O)O` [alendronate] (10 µM), the morphology score [1] was 0.102 and the SARS-CoV-2 infection rate [2] was 110% (inactive).
With `COc1cc2c(cc1OC)[C@@]13CCN4CC5=CCO[C@H]6CC(=O)N2[C@H]1[C@H]6[C@H]5C[C@H]43` [brucine] (10 µM) the morphology score [1] was 0.0385 and the SARS-CoV-2 infection rate [2] was 105% (inactive).
In the case of `C=C1/C(=C\C=C2/CCC[C@]3(C)[C@@H]([C@H](C)CCCC(C)(C)O)CC[C@@H]23)C[C@@H](O)C[C@@H]1O` [calcitriol] (10 µM), the morphology score [1] is reported as 0.098 and the SARS-CoV-2 infection rate [2] is reported as 108% (inactive).
With `Cc1c(N)c(=O)n(-c2ccccc2)n1C` [ampyrone] (10 µM) the morphology score [1] was -0.0355 and the SARS-CoV-2 infection rate [2] was 113% (inactive).
`O=C(O)c1nc(=O)[nH]c(=O)[nH]1` [oxonic-acid] (10 µM) was tested, and the morphology score [1] was -0.0587 and the SARS-CoV-2 infection rate [2] was 115% (inactive).
`CC1(C)[C@H]2CC[C@]1(C)[C@@H](O)[C@H]2O` [cis-exo-camphanediol-2,3] (10 µM) was tested, and the morphology score [1] was 0.0601 and the SARS-CoV-2 infection rate [2] was 106% (inactive).
With `Cc1ncc[nH]1` [2-methylimidazole] (10 µM) the morphology score [1] was 0.049 and the SARS-CoV-2 infection rate [2] was 95% (inactive).
In the case of `O=C(Nc1cccc2cccnc12)c1ccc(N2C(=O)[C@@H]3[C@H](C2=O)[C@H]2C=C[C@@H]3C2)cc1` (10 µM), the morphology score [1] is reported as 0.00174 and the SARS-CoV-2 infection rate [2] is reported as 102% (inactive).
In the case of `Cc1nc(C)c(-c2ccc(C3CCC(CC(=O)O)CC3)cc2)nc1C(N)=O` (stereo not given) (10 µM), the morphology score [1] is reported as 0.134 and the SARS-CoV-2 infection rate [2] is reported as 89.5% (inactive).
With `Cc1nn(C)c2c1C(c1ccc(C(F)(F)F)cc1)C(C#N)=C(N)O2` (stereo not given) (10 µM) the morphology score [1] was 0.0472 and the SARS-CoV-2 infection rate [2] was 98% (inactive).
With `Cc1ccc(NC2=CC(=O)c3sc(C)nc3C2=O)cc1` [ryuvidine] (0.833333 µM) the morphology score [1] was 0.165 and the SARS-CoV-2 infection rate [2] was 104% (inactive).
With `NCCC(O)(P(=O)(O)O)P(=O)(O)O` [pamidronate] (10 µM) the morphology score [1] was 0.09 and the SARS-CoV-2 infection rate [2] was 114% (inactive).
